Columns and labels:
Experiment in all cases: PBM binding z-score (relative to random genomic background probes); higher = stronger binding; sequences stand for … in GC…GCGATTGACAGCGTAGAATGAAGG
[1] = tested on: RARb homodimer (NR concentration 270 nM)
Summary of the method: (§1)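 Binding z-scores take random background probes as their reference. They come from custom Agilent 4×180K protein-binding microarrays incubated 1 h with ligand-free nuclear receptor dimers, with antibodies against each partner (one per run) detecting binding. Scanned fluorescence was regression-normalized.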

[2] = tested on: RARg:RXRa (NR concentration 270 nM, RXRa partner concentration 90 nM)
Summary of the method: as §1

[3] = tested on: RARg homodimer (NR concentration 270 nM)
Summary of the method: as §1

[4] = tested on: RXRa DBDmut IVT, anti-RXR (DBD mutation: RXRa K156A/R161A, NR concentration 90 nM)
Summary of the method: as §1

[5] = tested on: RXRa homodimer (NR concentration 180 nM)
Summary of the method: as §1

[6] = tested on: THRa:RXRa (NR concentration 90 nM, RXRa partner concentration 90 nM)
Summary of the method: as §1

[7] = tested on: THRa homodimer (NR concentration 90 nM)
Summary of the method: as §1

[8] = tested on: VDR:RXRa (NR concentration 270 nM, RXRa partner concentration 90 nM)
Summary of the method: as §1

[9] = tested on: VDR homodimer (NR concentration 270 nM)
Summary of the method: as §1

Sequence | PBM binding z-score [1] | PBM binding z-score [2] | PBM binding z-score [3] | PBM binding z-score [4] | PBM binding z-score [5] | PBM binding z-score [6] | PBM binding z-score [7] | PBM binding z-score [8] | PBM binding z-score [9]
GCATATAGGTAATACAAGGTGAAATTCCGATTGT | 0.44 | 0.518 | 0.637 | 0.228 | 0.614 | 4.06 | 0.848 | 0.179 | 0.0965
CTCGAAAGGTCGGTCGAGGTGAGTATACGGATAA | 2.4 | 3.1 | 3.3 | 0.728 | 2.47 | 5.04 | 0.386 | 2.25 | 0.0425
ACTTACGGGTCAACGAGGTTATAGAACGCGTATA | 3.89 | 5.69 | 5.34 | 2.56 | 6.54 | 4.21 | 1.21 | 7.78 | 3.53
CGTCCAAGGGCAAAGGTCAGTGAAGAGATGACGG | 4.71 | 6.32 | 5.49 | 1.64 | 6.15 | 3.45 | 0.298 | 3.89 | 1.34
AGAATGAGGCTATTAAGATCAGGGAATTGCGGTC | -0.0206 | -0.0314 | 0.143 | 0.0802 | 0.257 | 0.48 | -0.292 | -0.0838 | -0.448
AGAATGAGGTTAAAATCAGGGAAACAGAATACAT | 0.545 | 1.94 | 1.31 | 1.51 | 2.62 | 2.4 | 0.43 | 1.33 | 0.808
TCTGCTAGGTCAACGATGGTCAGCTAGTCTGCTA | 3.54 | 3.9 | 4.61 | 0.638 | 2.5 | 3.16 | 0.617 | 1.43 | -0.544
TCATATAGGTAAACAGGTGAAAGTGCGTAAGTTA | 1.09 | 0.642 | 0.552 | 1.66 | 1.17 | 0.829 | 0.583 | 1.29 | 0.623
CCTCGGAGGACAACAGCAGGTCAGAGCTGCCAGA | 2.46 | 2.16 | 2.22 | 0.024 | 0.692 | 2.01 | 0.482 | 0.333 | 0.0855
CGTCCAAGATCAAAGGTCAGTGAAGAGATGACGG | 4.44 | 4.65 | 4.54 | 0.609 | 5.07 | 2.59 | 0.239 | 3.08 | 1.07
CTACCAAGGTGAACAATGTCGTTGATTACTATTC | 1.24 | 0.711 | 0.812 | 0.62 | 0.563 | 2.04 | 1.01 | 1.37 | 0.118
TCTTGTAGATCAAGCAGGTGAAGAAAGCCTGAGT | -0.296 | -0.262 | -0.325 | 0.591 | 0.0351 | -0.0555 | -0.319 | 0.0815 | -0.154
CGTAGTTGGTCAAGGTCACACACGCTATAGGTAC | 4.23 | 4.34 | 4.9 | 2.14 | 4.06 | 4.05 | 3.89 | 4.2 | 2.45
TCATACAGGTGAAGGTAACTCAGGTACGCAGTCG | 0.9 | 0.872 | 0.925 | 1.33 | 1.42 | 1.67 | 0.594 | 1.36 | 0.668
GCAGACAGGTGAAACGCAGCTAACTCAGGGTGGC | -0.474 | -0.209 | -0.0146 | -0.543 | -0.0388 | -0.192 | -0.872 | -0.847 | -1.11
TCGAGTAGGTTAGGGTCATTCAGAATGGCGTCGA | 3.05 | 3.8 | 2.8 | 2.11 | 4.66 | 3.83 | 2.62 | 4.32 | 3.97
TATACAGGGTCAAAGGCCAGAGCACGAATGTCGA | 3.57 | 5.66 | 5.23 | 3.1 | 6.87 | 3.46 | 0.672 | 4.37 | 2.9
CGAACTAGGTCATTGACACGACAGTGAATAGTAA | 2.5 | 3.57 | 4.22 | 2.37 | 2.52 | 2.53 | 0.751 | 2.01 | 1.15
ATCGAAAGGTCGAGGTGAGTAGAGAGAAAGGGAA | 2.81 | 4.37 | 4.69 | 0.806 | 4.41 | 2.62 | 0.626 | 2.27 | 0.405
TCGAGTAGGTTAATCGGGGCATTCAGCCAACATA | 0.592 | 0.49 | 0.334 | 0.443 | 0.518 | 1.99 | -0.373 | 3.59 | 0.184
AGAGTGAGGTTAAGATCAGGGAAACAGAATACAT | 1.46 | 2.28 | 1.68 | 0.869 | 2.52 | 2.6 | 1.3 | 1.62 | 1.06
TAGCCTAGGCCATTGGGCCAGTATAGTACGCATC | -0.0575 | -0.137 | 0.339 | -1.16 | -0.506 | -0.321 | -0.972 | -0.626 | -0.404
ATCGAAAGGTCGAGGTGAGTACAGAGAAAGGGAA | 2.93 | 4.39 | 4.17 | 0.83 | 3.89 | 3.1 | 0.817 | 4.25 | 1.13
CAGCCTAGGTCAGGGCGAGTATAGGAGGAACGTT | 2.44 | 3.08 | 3.72 | 0.0681 | 1.76 | 2.03 | 0.0582 | 0.552 | -0.499
TAGCCTAGGTCAGATCGGACCAGTATACGCTATA | 1.86 | 2.7 | 3.46 | -0.00524 | 1.46 | 2.55 | -0.155 | 0.34 | -0.597
TCTTATAGATCAACAGGAGGTTAAGAAAGATCGA | 0.606 | 1.45 | 0.65 | 1.06 | 1.47 | 1.05 | -0.19 | 1.01 | -0.0267

Sequence | PBM binding z-score [1] | PBM binding z-score [2] | PBM binding z-score [3] | PBM binding z-score [4] | PBM binding z-score [5] | PBM binding z-score [6] | PBM binding z-score [7] | PBM binding z-score [8] | PBM binding z-score [9]
ACTCGGAGGCCAAAGGTCAGAGCTACGCCAGTGA | 4.54 | 6.25 | 4.8 | 0.776 | 6.62 | 3.06 | -0.031 | 3.11 | 0.616
ATCGAAAGGTCGAGGTGTGTATAGAGAAAGGGAA | 2.82 | 4.23 | 4.18 | 0.84 | 4.06 | 2.05 | 0.277 | 2.32 | 0.444
TGATATAGGTAATACAGGTGAAAGTCGGCATCTA | 0.513 | 0.793 | 0.583 | -0.27 | 1.12 | 0.952 | 0.267 | 0.523 | 0.316
CGTCCATGGTCAAGGTCAGTGAAAGAGACTCGAA | 3.21 | 3.15 | 3.78 | 0.79 | 2.4 | 2.84 | 1.79 | 1.51 | 1.02
ATCTCTAGGTAACCTAGTTCAGTGAATGCCGAAC | 1.27 | 0.609 | 0.668 | 0.329 | 0.722 | 1.61 | 0.673 | 1.96 | 0.972
CGAACGGGGGCATGAGTTGATAGCAAATGCCGAT | 1.89 | 3.42 | 3.74 | 3.24 | 2.51 | 3.04 | 1.25 | 3.88 | 3.69
ATCTCTAGGTAAGACTCAGGTCAGTGAAGAACGC | 2.52 | 1.49 | 1.35 | 0.359 | 0.773 | 2.67 | 2.37 | 0.693 | 0.803
TAGCCTAGGTCATTGGGCCAGAATAGTACGCATC | 2.6 | 4.03 | 4.07 | 1.58 | 2.8 | 2.66 | 0.586 | 2.01 | 1.12
CCTGCTGGGCCAAGGTCATTGATCAGTCAAAGCA | 3.19 | 3.79 | 2.93 | 1.26 | 3.54 | 3.49 | 2.22 | 3.06 | 2.48
CCAGACAGGTGAGAAGGTAACTAAGCCTCGATTA | 0.66 | 0.524 | 0.586 | -0.275 | 0.277 | 0.221 | -0.101 | -0.0342 | -0.0907
GCTTTCGGGTCAAAGGTTATAGCATGAATAGAAT | 3.37 | 7.01 | 5.04 | 2.52 | 9.55 | 4.61 | 2.14 | 5.79 | 2.16
GCTACTAGGTCAGGTTGGTCAGCTAACGGGTACG | 2.98 | 2.63 | 3.84 | 0.551 | 1.24 | 1.85 | 1.16 | 0.914 | 0.983
GCATATAGGTAATACTAGGTGAAAGTCCGATTGT | 0.423 | 0.466 | 0.359 | 0.563 | 0.745 | 3.45 | 0.246 | 0.212 | 0.235
GCGACTGGGGCATCAGCAGGTTCCCATAACTTAA | 0.194 | -0.00118 | -0.0802 | -0.281 | -0.0306 | -0.0535 | -0.272 | -0.515 | -0.434
CAAACTCGGTCACAGAGGTCAAAGTCCGTGCGTA | 5.29 | 6.57 | 6.96 | 2.49 | 6.63 | 4.04 | 1.73 | 7.57 | 5.74
ATACCAAGGTGCTCGTGAGGTCGTTGATACTAAC | 1.4 | 0.626 | 0.196 | 0.552 | 0.882 | 3.31 | 2.12 | 2.34 | 2.55
ACTAGCAGGCCCAGTTTGGGTCACTCAAACAAAG | 1.42 | 0.324 | 0.28 | -0.882 | 0.398 | 1.72 | 0.659 | -0.198 | -0.243
CGTCCAAGGTCAAGGTCAGTTAAAGAGACTCGAA | 5.26 | 6.92 | 7.72 | 3.68 | 6.66 | 4.4 | 3.3 | 4.83 | 3.29
AGAACGAGGGCGCGCTGAGTTGATAGCAGAGTAG | -0.416 | 0.211 | 0.0624 | 0.991 | 0.444 | 0.45 | -0.623 | 0.589 | 0.824
TCATATAGGTAATACAGGGGAAAGTCGGCATCTA | 0.303 | 0.419 | 0.551 | 1.97 | 0.857 | 0.893 | 0.385 | 1.06 | -0.00129
CGTCCAAGGTCAGAGAGGTCAGTTAATGCCGAGT | 5.24 | 6.43 | 7.24 | 3.83 | 5.63 | 4.39 | 2.8 | 7.74 | 6.29
CGAAGTAGGTCATTGACAGGACAGTGAATAGTAA | 2.74 | 4.83 | 4.36 | 2.27 | 2.94 | 2.64 | 0.373 | 2.62 | 1.07
TATACAGGGTCAAAGGCCAGTGTACGAATGTCGA | 3.45 | 5.7 | 5.08 | 2.97 | 7.04 | 3.57 | 0.905 | 4.84 | 2.75
GGAACGAGGGCAAAGTTGATATCATCTGTCGACG | 1.26 | 2.14 | 1.97 | 2.81 | 1.96 | 1.32 | 0.0109 | 1.34 | 1.29
TCTTGTAGATCAGCATGTTAAGAAAGCTGGCCAA | -0.787 | -0.255 | -0.411 | 0.518 | -0.151 | -0.548 | -0.975 | 0.172 | -0.468
AGTCAAAGTTCACTAGATAACGTAAGATTCAGCT | 3.55 | 4.97 | 5.79 | 3.76 | 3.84 | 1.46 | -0.386 | 3.5 | 3.35
